In all, about 47,000 compounds went through this assay and about 1,400 (3%) were called active. The entries come from a sample that favours actives as a whole. A number with no mark means an inactive call. Cut-off read from the data, not from the text of the source: active = inhibition above about 30%; inactive = the rest.

Sequence of Ubiquitin carboxyl-terminal hydrolase 28 (Homo sapiens) (Q96RU2 whole entry, looked up): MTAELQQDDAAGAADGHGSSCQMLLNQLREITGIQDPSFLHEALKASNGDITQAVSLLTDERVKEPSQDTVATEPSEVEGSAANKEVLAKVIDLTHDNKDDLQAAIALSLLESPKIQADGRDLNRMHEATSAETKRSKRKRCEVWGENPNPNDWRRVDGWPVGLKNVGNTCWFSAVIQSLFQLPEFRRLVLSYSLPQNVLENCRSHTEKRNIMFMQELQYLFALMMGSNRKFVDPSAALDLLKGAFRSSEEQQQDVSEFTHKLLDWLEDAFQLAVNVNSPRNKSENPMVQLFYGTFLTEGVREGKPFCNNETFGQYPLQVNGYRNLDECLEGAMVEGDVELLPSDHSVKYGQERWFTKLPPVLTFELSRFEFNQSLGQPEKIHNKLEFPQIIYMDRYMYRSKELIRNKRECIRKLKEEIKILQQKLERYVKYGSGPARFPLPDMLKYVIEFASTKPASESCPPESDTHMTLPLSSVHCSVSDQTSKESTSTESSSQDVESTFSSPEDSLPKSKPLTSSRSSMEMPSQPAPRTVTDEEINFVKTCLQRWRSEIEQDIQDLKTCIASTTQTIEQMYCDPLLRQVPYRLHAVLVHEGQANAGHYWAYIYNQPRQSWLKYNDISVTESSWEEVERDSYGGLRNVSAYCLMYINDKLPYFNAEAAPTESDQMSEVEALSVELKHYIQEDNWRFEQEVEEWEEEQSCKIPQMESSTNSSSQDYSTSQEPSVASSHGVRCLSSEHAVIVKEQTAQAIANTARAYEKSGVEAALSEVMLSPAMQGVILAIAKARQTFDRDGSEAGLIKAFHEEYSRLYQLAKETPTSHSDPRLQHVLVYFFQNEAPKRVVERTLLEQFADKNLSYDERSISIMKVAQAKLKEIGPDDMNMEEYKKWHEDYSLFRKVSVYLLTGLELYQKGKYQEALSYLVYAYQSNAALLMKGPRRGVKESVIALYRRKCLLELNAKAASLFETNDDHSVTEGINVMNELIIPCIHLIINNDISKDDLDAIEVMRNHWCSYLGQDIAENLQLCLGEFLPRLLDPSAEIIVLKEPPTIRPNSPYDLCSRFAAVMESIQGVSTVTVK

The test has as its target Ubiquitin carboxyl-terminal hydrolase 28 (Homo sapiens) (UniProt Q96RU2). As to the kind of experiment: inhibitors of human USP28 deubiquitinase (AID 1645857). The conditions noted are these: purified USP28, Ub-rhodamine cleavage fluorescence, 30 min; at 25 µM; hits give high values.
`O=C1CSC(c2ccc(F)cc2)c2c(-c3ccccc3)nn(-c3ccccc3)c2N1` (stereo not given): the inhibition (usually the drop in the measured response relative to a control, in per cent) is 35.2% (active).
Then `Cc1noc(C)c1CN1CCO[C@H]2C(Cn3cccn3)CC[C@@H]21` (stereo not given in full), with -2.14%; and `COc1cc(N2CC[C@@H]3[C@@H]2CCN3Cc2cccnc2)ncn1`, with -13.3%.
Then `CC(C)(C)n1cc(C(=O)NCC(=O)Nc2ccc(Br)cc2)cn1`, with 1.73%; and `O=C(CCCn1c(=O)[nH]c2cc(Cl)ccc2c1=O)N1CCC2(CC1)OCCO2`, with 15%.

The values above are taken from PubChem BioAssay AID1645857 (Buhrlage Lab, Dana-Farber Cancer Institute and Novartis …, 2021).
